Results: PubChem BioAssay (NCI)
The panel holds about 79,000 compounds, 15% with a hit somewhere; the sample as a whole holds those more often. The source made the active and inactive calls. Cut-off read from the data, not from the text of the source: active = growth inhibition above about 70%; inactive = the rest.

Legend:
[1] = NCI Yeast Anticancer Drug Screen. Data for the rad52 strain (AID 147);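 note: 0% = growth of vehicle-treated control cultures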; details: S. cerevisiae rad52 mutant growth inhibition, hits give high values
Method in brief: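 Compounds are applied to a genetically defined yeast strain lacking normal DNA damage repair, and inhibition of growth is expressed relative to cultures given vehicle only.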

[2] = NCI Yeast Anticancer Drug Screen. Data for the wt1 strain (AID 149);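 note: 0% = growth of vehicle-treated wt1 cultures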; details: S. cerevisiae wt1 strain (SPY 50644) growth inhibition, hits give high values
Method in brief: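 Using yeast strain wt1, compound-induced growth inhibition was determined against vehicle-treated cultures.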

[3] = NCI Yeast Anticancer Drug Screen. Data for the rad50EPP+ strain (AID 151);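 note: 0% = growth of vehicle-treated control cultures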; details: S. cerevisiae rad50 mutant strain, hits give high values
Method in brief: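 Compounds were applied to the rad50EPP+ yeast strain, which bears a defined DNA repair alteration, and growth inhibition was determined relative to vehicle-treated cultures.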

[4] = NCI Yeast Anticancer Drug Screen. Data for the mgt1 strain (AID 153); details: S. cerevisiae mgt1 mutant growth inhibition, hits give high values
Method in brief: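 Strain: mgt1 yeast, one of a set carrying defined DNA damage repair or cell cycle control alterations. Compound-treated growth compared with vehicle.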

[5] = NCI Yeast Anticancer Drug Screen. Data for the rad50 strain (AID 155);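 note: 0% = growth of vehicle-only cultures of the same strain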; details: S. cerevisiae rad50 strain growth inhibition, hits give high values
Method in brief: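 Relative growth inhibition (compound vs vehicle) was measured in yeast with a defined repair-gene alteration.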

[6] = NCI Yeast Anticancer Drug Screen. Data for the mec2-1 strain (AID 157); details: S. cerevisiae mec2-1 strain, hits give high values
Method in brief: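 Strain: mec2-1 (DNA repair/cell cycle alteration). Compound exposure, then growth measured; inhibition expressed relative to vehicle.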

[7] = NCI Yeast Anticancer Drug Screen. Data for the rad14 strain (AID 159);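 note: 0% = growth of vehicle-treated control cultures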; details: S. cerevisiae rad14 strain growth inhibition, hits give high values
Method in brief: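 Screen for anticancer potential: a yeast strain altered in DNA damage repair is grown with compound, and reduced growth is quantified against vehicle controls.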

[8] = NCI Yeast Anticancer Drug Screen. Data for the sgs1 mgt1 strain (AID 161);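 note: 0% = growth of cultures given vehicle only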; details: S. cerevisiae sgs1 mgt1 strain, hits give high values
Method in brief: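 Read-out: growth inhibition vs vehicle controls. Cells: mutant yeast strain deficient in DNA damage repair.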

[9] = NCI Yeast Anticancer Drug Screen. Data for the CLN2oe strain (AID 163);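 note: 0% = growth of vehicle-only control cultures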; details: S. cerevisiae CLN2oe strain, hits give high values
Method in brief: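 Growth of a genetically modified yeast strain is measured after compound exposure and compared with cultures given vehicle alone.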

[10] = NCI Yeast Anticancer Drug Screen. Data for the cln2 rad14 strain (AID 165);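 note: 0% = growth equal to vehicle treated cultures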; details: S. cerevisiae cln2 rad14 strain, hits give high values
Method in brief: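 Compounds are applied to the cln2 rad14 yeast strain, and growth is then compared with that of vehicle-treated cultures to give inhibition.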

[11] = NCI Yeast Anticancer Drug Screen. Data for the bub3 strain (AID 167); details: S. cerevisiae bub3 mutant strain, hits give high values
Method in brief: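 Screening used yeast with an engineered genetic alteration affecting cell cycle control. Compound-exposed cultures were compared with vehicle cultures, and reduced growth was taken as inhibition.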

[12] = NCI Yeast Anticancer Drug Screen. Data for the wt2 strain (AID 169);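 note: 0% = growth of vehicle-treated yeast cultures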; details: S. cerevisiae wt2 strain growth inhibition, hits give high values
Method in brief: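 This strain belongs to a panel of yeast strains with defined genetic alterations in DNA damage repair or cell cycle control. Compounds are applied, and growth inhibition is measured against vehicle-treated cultures.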

[13] = NCI Yeast Anticancer Drug Screen. Data for the sgs1 strain (AID 173);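 note: 0% = growth of vehicle-only control cultures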; details: S. cerevisiae sgs1 mutant, hits give high values
Method in brief: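 Growth of a yeast strain bearing a defined genetic alteration is measured after compound treatment. Inhibition is expressed relative to vehicle-only controls.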

[14] = NCI Yeast Anticancer Drug Screen. Data for the mlh1 rad18 strain (AID 175); details: S. cerevisiae mlh1 rad18 strain growth inhibition, hits give high values
Method in brief: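 Read-out is yeast growth inhibition, calculated against vehicle-only controls. The compound was applied to a strain engineered with DNA damage repair alterations.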

[15] = NCI Yeast Anticancer Drug Screen. Data for the rad18 strain (AID 177); details: S. cerevisiae rad18 mutant growth inhibition, hits give high values
Method in brief: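 Growth of the mutant yeast strain after compound exposure, normalised to vehicle-only cultures.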

[16] = NCI Yeast Anticancer Drug Screen. Data for the mlh1 strain (AID 171);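 note: 0% = growth of vehicle-treated control cultures of the same strain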; details: S. cerevisiae mlh1 strain growth inhibition, hits give high values
Method in brief: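 Growth of the mutant yeast strain after compound exposure, expressed as inhibition relative to vehicle-only controls.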

[17] = at 5.0 µM (retest, dose inferred, filed as 0.5)
[18] = at 50.0 µM (retest, dose inferred, filed as 5.0)

Measured: growth inhibition

O=S(=O)(NC1CCCC(c2ccccc2)C1)c1ccccc1 (stereo unspecified)
active: [1]; at 100.0 µM 90% | [4]; at 100.0 µM 95% | [5]; [18] 71% | [5]; at 100.0 µM 93% | [6]; at 100.0 µM 82% | [7]; at 100.0 µM 96% | [9]; at 100.0 µM 95% | [11]; [18] 76% | [11]; at 100.0 µM 87% | [12]; at 100.0 µM 90% | [13]; at 100.0 µM 97% | [14]; [18] 76% | [15]; at 100.0 µM 93%
inactive: [1]; at 1.2 µM 1% | [1]; at 3.7 µM 3% | [1]; at 11.0 µM 3% | [1]; at 33.0 µM 10% | [2]; at 1.2 µM -1% | [2]; at 3.7 µM -4% | [2]; at 11.0 µM 2% | [2]; at 33.0 µM -3% | [2]; at 100.0 µM 50% | [3]; at 1.2 µM -1% | [3]; at 3.7 µM 1% | [3]; at 11.0 µM -1% | [3]; at 33.0 µM 3% | [3]; at 100.0 µM 20% | [4]; at 1.2 µM -3% | [4]; at 3.7 µM -2% | [4]; at 11.0 µM -1% | [4]; at 33.0 µM -2% | [5]; at 1.2 µM 3% | [5]; at 3.7 µM 3% | [5]; [17] -9% | [5]; at 11.0 µM 2% | [5]; at 33.0 µM 11% | [5]; at 50.0 µM 18.2% | [6]; at 1.2 µM -8% | [6]; at 3.7 µM -2% | [6]; [17] -12% | [6]; at 11.0 µM -3% | [6]; at 33.0 µM 0% | [6]; [18] -7% | [6]; at 50.0 µM 24.6% | [7]; at 1.2 µM 1% | [7]; at 3.7 µM 2% | [7]; at 11.0 µM 2% | [7]; at 33.0 µM 4% | [8]; [17] -24% | [8]; [18] 23% | [8]; at 50.0 µM 19.4% | [9]; at 1.2 µM -4% | [9]; at 3.7 µM -4% | [9]; at 11.0 µM 2% | [9]; at 33.0 µM 9% | [10]; [17] -13% | [10]; [18] 16% | [10]; at 50.0 µM 50.8% | [11]; at 1.2 µM 1% | [11]; at 3.7 µM -1% | [11]; [17] -8% | [11]; at 11.0 µM 0% | [11]; at 33.0 µM 15% | [11]; at 50.0 µM 60.8% | [12]; at 1.2 µM -4% | [12]; at 3.7 µM -7% | [12]; at 11.0 µM -3% | [12]; at 33.0 µM -6% | [13]; at 1.2 µM -4% | [13]; at 3.7 µM 4% | [13]; at 11.0 µM -2% | [13]; at 33.0 µM 1% | [14]; [17] -26% | [14]; at 50.0 µM 57.8% | [15]; at 1.2 µM 0% | [15]; at 3.7 µM -2% | [15]; at 11.0 µM 1% | [15]; at 33.0 µM 3%

CCC[CH2][Ge]([CH2]CCC)([CH2]CCC)[O]C(=O)C(O)c1ccccc1 (stereo unspecified)
inactive: [1]; at 1.2 µM 1% | [1]; at 3.7 µM 11% | [1]; at 11.0 µM 45% | [2]; at 1.2 µM -4% | [2]; at 3.7 µM -5% | [2]; at 11.0 µM 11% | [2]; at 33.0 µM 60% | [3]; at 1.2 µM -2% | [3]; at 3.7 µM 3% | [3]; at 11.0 µM 8% | [3]; at 33.0 µM 21% | [3]; at 100.0 µM 49% | [4]; at 1.2 µM -1% | [4]; at 3.7 µM -1% | [4]; at 11.0 µM 10% | [5]; at 1.2 µM 3% | [5]; at 3.7 µM 9% | [5]; at 11.0 µM 36% | [6]; at 1.2 µM -1% | [6]; at 3.7 µM 2% | [6]; [17] 50% | [6]; at 11.0 µM 17% | [6]; at 33.0 µM 69% | [6]; [18] 50% | [7]; at 1.2 µM -3% | [7]; at 3.7 µM -7% | [7]; at 11.0 µM -1% | [7]; at 33.0 µM 68% | [9]; at 1.2 µM -3% | [9]; at 3.7 µM 5% | [9]; at 11.0 µM 17% | [10]; [17] 12% | [10]; [18] 12% | [11]; at 1.2 µM -2% | [11]; at 3.7 µM -4% | [11]; [17] 27% | [11]; at 11.0 µM 24% | [11]; [18] 27% | [16]; at 1.2 µM -1% | [16]; at 3.7 µM -2% | [16]; at 11.0 µM 14% | [13]; at 1.2 µM -1% | [13]; at 3.7 µM -1% | [13]; at 11.0 µM 28% | [15]; at 1.2 µM 10% | [15]; at 3.7 µM 7% | [15]; at 11.0 µM 55%
active: [1]; at 33.0 µM 88% | [1]; at 100.0 µM 98% | [2]; at 100.0 µM 99% | [4]; at 33.0 µM 93% | [4]; at 100.0 µM 99% | [5]; [17] 95% | [5]; at 33.0 µM 90% | [5]; [18] 95% | [5]; at 50.0 µM 90.2% | [5]; at 100.0 µM 97% | [6]; at 50.0 µM 90.5% | [6]; at 100.0 µM 99% | [7]; at 100.0 µM 99% | [8]; [17] 97% | [8]; [18] 97% | [8]; at 50.0 µM 89.5% | [9]; at 33.0 µM 83% | [9]; at 100.0 µM 99% | [10]; at 50.0 µM 91.2% | [11]; at 33.0 µM 88% | [11]; at 50.0 µM 88.3% | [11]; at 100.0 µM 99% | [16]; at 33.0 µM 88% | [16]; at 100.0 µM 99% | [13]; at 33.0 µM 91% | [13]; at 100.0 µM 99% | [14]; [17] 84% | [14]; [18] 84% | [14]; at 50.0 µM 89.7% | [15]; at 33.0 µM 89% | [15]; at 100.0 µM 99%

NC(=S)N/N=C1\c2ccccc2CCC1CCC1(O)CCc2ccccc2C1=O (stereo unspecified)
inactive: [1]; at 1.2 µM 43% | [1]; at 3.7 µM 47% | [1]; at 11.0 µM 55% | [2]; at 1.2 µM 21% | [2]; at 3.7 µM 24% | [2]; at 11.0 µM 19% | [2]; at 33.0 µM 44% | [3]; at 1.2 µM 36% | [3]; at 3.7 µM 23% | [3]; at 11.0 µM 17% | [3]; at 33.0 µM 23% | [3]; at 100.0 µM 10% | [4]; at 1.2 µM 21% | [4]; at 3.7 µM 18% | [4]; at 11.0 µM 48% | [5]; at 1.2 µM 35% | [5]; at 3.7 µM 19% | [5]; [17] 2% | [5]; at 11.0 µM 49% | [5]; [18] 52% | [6]; at 1.2 µM 5% | [6]; at 3.7 µM 13%
active: [1]; at 33.0 µM 86% | [1]; at 100.0 µM 85% | [2]; at 100.0 µM 80% | [4]; at 33.0 µM 82% | [4]; at 100.0 µM 84% | [5]; at 33.0 µM 84% | [5]; at 50.0 µM 86.8% | [5]; at 100.0 µM 78%
